Data from PubChem BioAssay (NCI).
This is part of a sample that, as a whole, favours compounds with a hit. Of some 83,000 tested, about 20% had one in any assay.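 Note: values are percent growth. 100 is the growth of untreated cells, values between 100 and 0 indicate rising inhibition; between -100 and 0 indicates cell death.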 Activity calls are given as the source filed them. How the source made its calls: active means growth percent below 10; inactive means the rest.

Key:
Assay in all cases: NCI-60 one-dose screen, 48 h (100 = growth as untreated, 0 = no growth, -100 = all killed)
SR leukemia = settings: 10 µM
RPMI-8226 leukemia = settings: 10 µM
OVCAR-8 ovarian = settings: 10 µM
OVCAR-5 ovarian = settings: 10 µM
OVCAR-4 ovarian = settings: 10 µM
SK-OV-3 ovarian = settings: 10 µM
IGROV1 ovarian = settings: 10 µM
OVCAR-3 ovarian = settings: 10 µM
HS 578T breast = settings: 10 µM
NCI/ADR-RES ovarian = settings: 10 µM
T-47D breast = settings: 10 µM
BT-549 breast = settings: 10 µM
MDA-MB-435 melanoma = settings: 10 µM
SW-620 colon = settings: 10 µM
MCF7 breast = test system: MCF7 breast
HCT-116 colon = settings: 10 µM
HCC-2998 colon = settings: 10 µM
KM12 colon = settings: 10 µM

Measured: growth

Cc1cc(=O)n(-c2ccc(F)cc2)[nH]1
inactive: SR leukemia 97.1% | RPMI-8226 leukemia 94.2% | OVCAR-8 ovarian 95.2% | OVCAR-5 ovarian 94.9% | OVCAR-4 ovarian 99.2% | SK-OV-3 ovarian 95.3% | IGROV1 ovarian 102% | OVCAR-3 ovarian 103% | HS 578T breast 102% | NCI/ADR-RES ovarian 109% | T-47D breast 69.5% | BT-549 breast 105% | MDA-MB-435 melanoma 105% | SW-620 colon 103% | MCF7 breast; 10 µM unless noted 86.7% | HCT-116 colon 104% | HCC-2998 colon 106% | KM12 colon 106%

O=C(Nc1cc(-c2ccccc2)[nH]n1)c1ccc(Cl)cc1
active: IGROV1 ovarian 3.1%
inactive: SR leukemia 47.7% | RPMI-8226 leukemia 36.6% | OVCAR-8 ovarian 84.3% | OVCAR-5 ovarian 80.7% | OVCAR-4 ovarian 71% | SK-OV-3 ovarian 62.7% | OVCAR-3 ovarian 80.5% | HS 578T breast 80.6% | NCI/ADR-RES ovarian 85% | T-47D breast 74.1% | BT-549 breast 83.5% | MDA-MB-435 melanoma 86.4% | SW-620 colon 86.1% | MCF7 breast; 10 µM unless noted 87.6% | HCT-116 colon 72.3% | HCC-2998 colon 100% | KM12 colon 48.6%

C/C(=N\NC(=O)c1ccccc1N)c1ccccc1O
inactive: SR leukemia 35.3% | RPMI-8226 leukemia 52.1% | OVCAR-8 ovarian 18.2% | OVCAR-5 ovarian 52.2% | SK-OV-3 ovarian 58.3% | IGROV1 ovarian 36.3% | OVCAR-3 ovarian 12.4% | HS 578T breast 97.8% | NCI/ADR-RES ovarian 26.7% | T-47D breast 25.2% | BT-549 breast 72.2% | MDA-MB-435 melanoma 57.8% | SW-620 colon 31.6% | HCC-2998 colon 67.5% | KM12 colon 46.3%
active: OVCAR-4 ovarian 6.68% | MCF7 breast; 10 µM unless noted 5.19% | HCT-116 colon 7.72%

C=C1CC/C=C(\C)C(=O)C[C@@H]2[C@@H]1CC2(C)C
inactive: SR leukemia 95.7% | RPMI-8226 leukemia 68.3% | OVCAR-8 ovarian 98.1% | OVCAR-5 ovarian 108% | OVCAR-4 ovarian 110% | SK-OV-3 ovarian 101% | IGROV1 ovarian 11.4% | OVCAR-3 ovarian 96.7% | HS 578T breast 122% | NCI/ADR-RES ovarian 115% | T-47D breast 94.6% | BT-549 breast 105% | MDA-MB-435 melanoma 115% | SW-620 colon 119% | MCF7 breast; 10 µM 101% | HCT-116 colon 99.9% | HCC-2998 colon 98.1% | KM12 colon 109%
active: MCF7 breast; 100 µM -72%

CN(C)/N=C/c1ccccc1O
inactive: SR leukemia 97.9% | RPMI-8226 leukemia 113% | OVCAR-8 ovarian 91.3% | OVCAR-5 ovarian 89.9% | OVCAR-4 ovarian 100% | SK-OV-3 ovarian 105% | IGROV1 ovarian 102% | OVCAR-3 ovarian 110% | HS 578T breast 99.7% | NCI/ADR-RES ovarian 115% | T-47D breast 98.6% | BT-549 breast 97.5% | MDA-MB-435 melanoma 107% | SW-620 colon 100% | MCF7 breast; 10 µM unless noted 106% | HCT-116 colon 94.6% | HCC-2998 colon 117% | KM12 colon 107%

COc1cc(/C=C(\C#N)C(=O)c2ccccc2)ccc1OCc1ccccc1
inactive: SR leukemia 109% | RPMI-8226 leukemia 107% | OVCAR-8 ovarian 108% | OVCAR-5 ovarian 103% | OVCAR-4 ovarian 106% | SK-OV-3 ovarian 107% | IGROV1 ovarian 91.1% | OVCAR-3 ovarian 101% | HS 578T breast 97.5% | NCI/ADR-RES ovarian 98.4% | T-47D breast 105% | BT-549 breast 94.9% | MDA-MB-435 melanoma 101% | SW-620 colon 99.4% | MCF7 breast; 10 µM unless noted 96.6% | HCT-116 colon 104% | HCC-2998 colon 89.8% | KM12 colon 99.1%

O=S(=O)(O)c1cc(O)c2c(N=Cc3ccccc3O)c(S(=O)(=O)O)ccc2c1
inactive: SR leukemia 95.1% | RPMI-8226 leukemia 97.5% | OVCAR-8 ovarian 105% | OVCAR-5 ovarian 103% | OVCAR-4 ovarian 109% | SK-OV-3 ovarian 103% | IGROV1 ovarian 88.4% | OVCAR-3 ovarian 105% | HS 578T breast 103% | NCI/ADR-RES ovarian 104% | T-47D breast 106% | BT-549 breast 101% | MDA-MB-435 melanoma 109% | SW-620 colon 103% | MCF7 breast; 10 µM unless noted 104% | HCT-116 colon 98.4% | HCC-2998 colon 102% | KM12 colon 103%

C/C(=C\c1cc(Cl)ccc1OCC(=O)O)[N+](=O)[O-]
inactive: SR leukemia 113% | RPMI-8226 leukemia 81.5% | OVCAR-8 ovarian 100% | OVCAR-5 ovarian 106% | OVCAR-4 ovarian 111% | SK-OV-3 ovarian 97.7% | IGROV1 ovarian 112% | OVCAR-3 ovarian 109% | HS 578T breast 93.5% | NCI/ADR-RES ovarian 102% | T-47D breast 85.9% | BT-549 breast 117% | MDA-MB-435 melanoma 105% | SW-620 colon 114% | MCF7 breast; 10 µM unless noted 90.4% | HCT-116 colon 109% | HCC-2998 colon 111% | KM12 colon 105%

COC(=O)/C=C\C(=O)OC
inactive: SR leukemia 103% | RPMI-8226 leukemia 114% | OVCAR-8 ovarian 108% | OVCAR-5 ovarian 116% | OVCAR-4 ovarian 115% | SK-OV-3 ovarian 118% | IGROV1 ovarian 113% | OVCAR-3 ovarian 119% | HS 578T breast 113% | NCI/ADR-RES ovarian 111% | T-47D breast 113% | BT-549 breast 99.7% | MDA-MB-435 melanoma 115% | SW-620 colon 105% | MCF7 breast; 10 µM unless noted 103% | HCT-116 colon 108% | HCC-2998 colon 103% | KM12 colon 113%

CCOC(=O)c1cc2cccc(OC)c2oc1=O
inactive: SR leukemia 104% | RPMI-8226 leukemia 95.4% | OVCAR-8 ovarian 116% | OVCAR-5 ovarian 114% | OVCAR-4 ovarian 109% | SK-OV-3 ovarian 117% | IGROV1 ovarian 108% | OVCAR-3 ovarian 138% | HS 578T breast 121% | NCI/ADR-RES ovarian 111% | T-47D breast 106% | BT-549 breast 88.6% | MDA-MB-435 melanoma 110% | SW-620 colon 111% | MCF7 breast; 10 µM unless noted 105% | HCT-116 colon 101% | HCC-2998 colon 108% | KM12 colon 113%

CC(=O)OCC1CCCO1 (centres undefined)
inactive: SR leukemia 102% | RPMI-8226 leukemia 119% | OVCAR-8 ovarian 110% | OVCAR-5 ovarian 110% | OVCAR-4 ovarian 102% | SK-OV-3 ovarian 92% | IGROV1 ovarian 113% | OVCAR-3 ovarian 114% | HS 578T breast 94.2% | NCI/ADR-RES ovarian 105% | T-47D breast 93.1% | BT-549 breast 107% | MDA-MB-435 melanoma 100% | SW-620 colon 87.3% | MCF7 breast; 10 µM unless noted 94.2% | HCT-116 colon 105% | HCC-2998 colon 84.8% | KM12 colon 102%

COC(=O)Nc1nc2ccc(C(=O)c3cccs3)cc2[nH]1
active: SR leukemia -4.93% | OVCAR-3 ovarian -7.19% | NCI/ADR-RES ovarian -20.4% | MDA-MB-435 melanoma -47.6% | KM12 colon 7.54%
inactive: RPMI-8226 leukemia 28.7% | OVCAR-8 ovarian 13.1% | OVCAR-5 ovarian 42.4% | OVCAR-4 ovarian 36.3% | SK-OV-3 ovarian 13.3% | IGROV1 ovarian 39.1% | HS 578T breast 20.9% | T-47D breast 91.1% | BT-549 breast 26.3% | SW-620 colon 24.8% | MCF7 breast; 10 µM unless noted 14.6% | HCT-116 colon 11.7% | HCC-2998 colon 12.1%

O=C(Nc1cccc(NC(=O)Nc2cc(C(F)(F)F)ccc2Cl)c1)Nc1cc(C(F)(F)F)ccc1Cl
active: SR leukemia -15.6% | RPMI-8226 leukemia -14.5% | OVCAR-4 ovarian 7.2% | OVCAR-3 ovarian -5.64% | T-47D breast 8.32% | MCF7 breast; 10 µM unless noted 6.53%
inactive: OVCAR-8 ovarian 14.3% | OVCAR-5 ovarian 27.7% | SK-OV-3 ovarian 36.2% | IGROV1 ovarian 26.9% | HS 578T breast 18.9% | NCI/ADR-RES ovarian 26.2% | BT-549 breast 17.8% | MDA-MB-435 melanoma 12.8% | SW-620 colon 13.5% | HCT-116 colon 13.2% | HCC-2998 colon 37.6% | KM12 colon 12.1%

CCS(=O)(=O)c1cc(=O)[nH]c(=O)[nH]1
inactive: SR leukemia 57.6% | RPMI-8226 leukemia 124% | OVCAR-8 ovarian 114% | OVCAR-5 ovarian 106% | OVCAR-4 ovarian 102% | SK-OV-3 ovarian 116% | IGROV1 ovarian 136% | OVCAR-3 ovarian 112% | HS 578T breast 113% | NCI/ADR-RES ovarian 103% | T-47D breast 114% | BT-549 breast 115% | MDA-MB-435 melanoma 86.7% | SW-620 colon 112% | MCF7 breast; 10 µM unless noted 106% | HCT-116 colon 104% | HCC-2998 colon 116%

COc1ccccc1NC(=O)c1cc2cc(Br)ccc2cc1O
active: SR leukemia -5.13% | RPMI-8226 leukemia -29.6% | OVCAR-8 ovarian 9.55% | SK-OV-3 ovarian 1.19% | IGROV1 ovarian -46% | OVCAR-3 ovarian 4.13% | HS 578T breast 6.12% | NCI/ADR-RES ovarian 5.05% | T-47D breast 9.84% | MCF7 breast; 10 µM unless noted -2.37% | HCT-116 colon 3.77% | KM12 colon 9.92%
inactive: OVCAR-5 ovarian 104% | OVCAR-4 ovarian 18.7% | BT-549 breast 18.8% | MDA-MB-435 melanoma 10.2% | SW-620 colon 10.9% | HCC-2998 colon 20.1%

CCCC1(c2ccccc2)NC(=O)NC1=O (centres undefined)
inactive: SR leukemia 126% | RPMI-8226 leukemia 101% | OVCAR-8 ovarian 111% | OVCAR-5 ovarian 103% | OVCAR-4 ovarian 104% | SK-OV-3 ovarian 99.7% | IGROV1 ovarian 128% | OVCAR-3 ovarian 108% | HS 578T breast 113% | NCI/ADR-RES ovarian 109% | T-47D breast 106% | BT-549 breast 106% | MDA-MB-435 melanoma 113% | SW-620 colon 111% | MCF7 breast; 10 µM unless noted 98.6% | HCT-116 colon 99.3% | HCC-2998 colon 100% | KM12 colon 110%

Cc1cccc(C(=O)N(C(C)C)C(C)C)c1
inactive: SR leukemia 110% | RPMI-8226 leukemia 93.1% | OVCAR-8 ovarian 100% | OVCAR-5 ovarian 98% | OVCAR-4 ovarian 104% | SK-OV-3 ovarian 92.4% | IGROV1 ovarian 103% | OVCAR-3 ovarian 107% | HS 578T breast 90.6% | NCI/ADR-RES ovarian 102% | T-47D breast 83.9% | BT-549 breast 105% | MDA-MB-435 melanoma 106% | SW-620 colon 96.4% | MCF7 breast; 10 µM unless noted 98.9% | HCT-116 colon 94.7% | HCC-2998 colon 109% | KM12 colon 104%

CC(=O)N(C)c1ccc([N+](=O)[O-])cc1
inactive: SR leukemia 105% | RPMI-8226 leukemia 120% | OVCAR-8 ovarian 99.6% | OVCAR-5 ovarian 91.8% | OVCAR-4 ovarian 119% | SK-OV-3 ovarian 106% | IGROV1 ovarian 117% | OVCAR-3 ovarian 118% | HS 578T breast 120% | NCI/ADR-RES ovarian 106% | T-47D breast 94.7% | BT-549 breast 97.4% | MDA-MB-435 melanoma 113% | SW-620 colon 107% | MCF7 breast; 10 µM unless noted 95.6% | HCT-116 colon 102% | HCC-2998 colon 94.8% | KM12 colon 114%
